Results filed as inconclusive are left out. Active and inactive are the calls of the source. Unless noted, the call rests on the fitted dose curve; in most records, active means well fitted curve in the direction sought with a large enough effect in the repeat runs; inconclusive means weak or mixed curves; inactive means no such curve, though single readings can be large; an effect the other way counts as inactive or inconclusive.

The nature of assay [1]: qHTS RealTime-Glo MT Cell Viability Assay in HEK293 cells - 0 hour (AID 1224880). Further: nearly all actives have a fitted effect of over 45% in size. Further: potency means the concentration at half of the fitted maximal effect. Summed up:
(§1)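 Luminescence readout at each listed time point; HEK293, 600 cells/well, RealTime-Glo MT reagent added with cells; compounds pinned (23 nL in DMSO) after 5 h at 37 C; continuous culture at 37 C.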
A general note: Quantitative high-throughput screening tests each substance at several concentrations.

Assay [2] can be described thus: A CellTox Green Cytotoxicity Assay to monitor cytotoxicity in HEK293 cells - 32 hour (AID 1224881). Further: nearly all actives have a fitted effect of over 40% in size. Summed up: (§2)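 Read-out: fluorescence of a cell-impermeant cyanine dye staining DNA of dead cells, proportional to cytotoxicity. HEK293, 600 cells/well with reagent, compound (23 nL DMSO) added after 5 h; reads at 0, 8, 16, 24, 32, 40 h.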
Assay [3] can be described thus: A CellTox Green Cytotoxicity Assay to monitor cytotoxicity in HepG2 cells - 0 hour (AID 1224882). Further: nearly all actives have a fitted effect of over 35% in size. Summed up: (§3)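 HepG2, 600 cells/well premixed w/ CellTox Green; 5 h settle, 37 C/5% CO2; pintool cpd add (DMSO); 37 C, 40 h; fluorescence read at 0, 8, 16, 24, 32, 40 h.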
A short description of assay [4]: A CellTox Green Cytotoxicity Assay to monitor cytotoxicity in HepG2 cells - 32 hour (AID 1224883). Further: nearly all actives have a fitted effect of over 50% in size. Summed up:
as §3

The nature of assay [5]: A CellTox Green Cytotoxicity Assay to monitor cytotoxicity in HEK293 cells - 8 hour (AID 1224884). Further: nearly all actives have a fitted effect of over 35% in size. Summed up: as §2
Assay [6] in a line: qHTS RealTime-Glo MT Cell Viability Assay in HepG2 cells - 16 hour (AID 1224885). Further: nearly all actives have a fitted effect of over 50% in size. Summed up:
(§4)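 Viability was tracked continuously by NanoLuc luminescence from prosubstrate reduced by living HepG2 cells, at successive time points over 40 h of compound exposure. Cells with reagent were preincubated 5 h at 37 °C before compound addition.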

Assay [7] can be described thus: A CellTox Green Cytotoxicity Assay to monitor cytotoxicity in HEK293 cells - 16 hour (AID 1224888). Further: nearly all actives have a fitted effect of over 35% in size. Summed up:
as §2

A short description of assay [8]: qHTS RealTime-Glo MT Cell Viability Assay in HepG2 cells - 0 hour (AID 1224889). Further: nearly all actives have a fitted effect of over 50% in size. Further: potency means the concentration at half of the fitted maximal effect. Summed up:
as §4

Assay [9] can be described thus: A CellTox Green Cytotoxicity Assay to monitor cytotoxicity in HepG2 cells - 8 hour (AID 1224890). Further: nearly all actives have a fitted effect of over 45% in size. Summed up: as §3
A short description of assay [10]: qHTS assay to identify small molecule antagonists of the estrogen receptor alpha (ER-alpha) signaling pathway using the BG1 cell line in the presence of 0.1 nM 17-beta-estradiol - cell viability counter screen (AID 1259241). Further: nearly all actives have a fitted effect of over 40% in size. Summed up: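 VM7Luc4E2 cells (endogenous full-length ER-alpha, 4xERE-luciferase), cultured 5 days in charcoal-stripped serum, exposed to compounds with 0.1 nM 17beta-estradiol (final) for 22 hr at 37C. Viability read in same wells as live-cell protease fluorescence after 30 min.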

A short description of assay [11]: qHTS assay to identify small molecule antagonists of the androgen receptor (AR) signaling pathway using the MDA cell line in the presence of 0.5 nM R1881 - cell viability counter screen (AID 1259242). Further: nearly all actives have a fitted effect of over 45% in size. Summed up: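 Live-cell protease fluorescence, CellTiter-Fluor, 30 min at 37C. Cells: MDA-kb2, 3,000/well, preincubated 5 hr. Compounds plus 0.5 nM R1881 final, 16 hr, 37C, 0% CO2.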

For assay [12], the target named is Estrogen receptor (Homo sapiens) (UniProt P03372). Put plainly: qHTS assay to identify small molecule antagonists of the estrogen receptor alpha (ER-alpha) signaling pathway using the BG1 cell line in the presence of 0.1 nM 17-beta-estradiol (AID 1259244). Further: nearly all actives have a fitted effect of over 50% in size. Summed up: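 Luminescence after ONE-Glo (30 min, room temperature) measured ERE-luciferase activity in VM7Luc4E2 cells treated 22 h with compound and 0.1 nM final 17beta-estradiol as stimulator.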
Estrogen receptor (Homo sapiens), sequence (P03372 whole entry, looked up): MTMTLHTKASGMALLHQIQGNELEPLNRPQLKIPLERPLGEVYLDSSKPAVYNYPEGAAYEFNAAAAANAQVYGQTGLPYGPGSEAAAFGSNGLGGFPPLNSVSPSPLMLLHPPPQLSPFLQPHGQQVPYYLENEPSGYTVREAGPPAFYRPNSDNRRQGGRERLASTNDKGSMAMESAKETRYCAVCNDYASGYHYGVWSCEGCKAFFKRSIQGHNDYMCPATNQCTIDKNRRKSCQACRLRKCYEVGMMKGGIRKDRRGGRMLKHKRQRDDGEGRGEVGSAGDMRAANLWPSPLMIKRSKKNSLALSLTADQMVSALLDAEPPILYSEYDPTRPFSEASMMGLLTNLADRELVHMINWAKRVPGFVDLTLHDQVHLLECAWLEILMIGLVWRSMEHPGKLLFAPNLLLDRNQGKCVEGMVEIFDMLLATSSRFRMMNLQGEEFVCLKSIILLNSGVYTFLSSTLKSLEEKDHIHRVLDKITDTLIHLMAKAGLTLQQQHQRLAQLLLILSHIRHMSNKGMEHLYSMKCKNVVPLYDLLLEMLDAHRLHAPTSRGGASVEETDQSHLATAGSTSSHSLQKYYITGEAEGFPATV

Assay [13] can be described thus: qHTS assay to identify small molecule HDAC inhibitors (AID 1259364).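 Further: wild-type HCT-116 cells with endogenous class I/II HDAC activity; top concentration of the series differs between compounds; nearly all actives have a fitted effect of over 45% in size.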 Summed up: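 HCT-116 (wild type), 1,500 cells/well, overnight; compound 2 hr 37C 5% CO2; HDAC-Glo I/II reagent 30 min RT; luminescence readout.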
Assay [14] is described as follows: qHTS assay to identify small molecule HDAC inhibitors - cell viability counter screen (AID 1259365). Summed up: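 Wild-type HCT-116 cells, 1,500/well, cultured overnight, then compound-treated 2 h at 37 C. Viability measured as ATP luminescence with CellTiter-Glo after 30 min at room temperature.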
Assay [15] is described as follows: qHTS assay to identify small molecule agonists of the sonic hedgehog signaling (Shh) pathway - cell viability counter screen (AID 1259366). Further: nearly all actives have a fitted effect of over 50% in size. Summed up:
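NIH/3T3-derived Gli1-Luc reporter cells, 2,000 per well, received compound after 4 h and were treated about 23 h at 37C. Viability measured in the same wells by CellTiter-Fluor fluorescence after 1 h.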

Assay [16] in a line: qHTS assay to identify small molecule antagonists of the sonic hedgehog signaling (Shh) pathway - cell viability counter screen (AID 1259367). Further: nearly all actives have a fitted effect of over 55% in size. Summed up:
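Conditioned medium drove Shh signaling in 3T3 Gli1-Luc cells exposed to compounds at 37C and 5% CO2. Viability was determined from CellTiter-Fluor fluorescence, with reagent incubated 1 hr after 23 hr of treatment.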

Assay [17] can be described thus: qHTS RealTime-Glo MT Cell Viability Assay in HEK293 cells - 24 hour (AID 1224886). Summed up:
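Viability tracked continuously by luminescence as live cells reduce a prosubstrate for NanoLuc; HEK293 cells preincubated 5 h, compound-treated at 37 C, and read at 0, 8, 16, 24, 32 and 40 h.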

Assay [18] can be described thus: qHTS RealTime-Glo MT Cell Viability Assay in HEK293 cells - 8 hour (AID 1224887). Summed up:
as §1

The target in assay [19] is Androgen receptor (Homo sapiens) (UniProt P10275). Kind of assay: qHTS assay to identify small molecule antagonists of the androgen receptor (AR) signaling pathway using the MDA cell line in the presence of 0.5 nM R1881 (AID 1259243). Further: nearly all actives have a fitted effect of over 50% in size. Summed up:
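MDA-kb2, MMTV-luc (AR/GR elements); 3,000 cells/well; cpd + 0.5 nM R1881 final; 16 hr 37C, 0% CO2; ONE-Glo 30 min RT; luminescence.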

Assay [20] is described as follows: qHTS assay to identify small molecule phospholipidosis (PLD) inducers (AID 1259344; active means well fitted curve in the direction sought with a large enough effect; an effect the other way counts as inactive or inconclusive). Summed up:
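After 4 h attachment on collagen I, HepG2 cells were dosed with compound alongside LipidTOX Red, kept 24 h at 37 C, fixed, and imaged for lamellar phospholipid pits.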

Androgen receptor (Homo sapiens), sequence (P10275 whole entry, looked up): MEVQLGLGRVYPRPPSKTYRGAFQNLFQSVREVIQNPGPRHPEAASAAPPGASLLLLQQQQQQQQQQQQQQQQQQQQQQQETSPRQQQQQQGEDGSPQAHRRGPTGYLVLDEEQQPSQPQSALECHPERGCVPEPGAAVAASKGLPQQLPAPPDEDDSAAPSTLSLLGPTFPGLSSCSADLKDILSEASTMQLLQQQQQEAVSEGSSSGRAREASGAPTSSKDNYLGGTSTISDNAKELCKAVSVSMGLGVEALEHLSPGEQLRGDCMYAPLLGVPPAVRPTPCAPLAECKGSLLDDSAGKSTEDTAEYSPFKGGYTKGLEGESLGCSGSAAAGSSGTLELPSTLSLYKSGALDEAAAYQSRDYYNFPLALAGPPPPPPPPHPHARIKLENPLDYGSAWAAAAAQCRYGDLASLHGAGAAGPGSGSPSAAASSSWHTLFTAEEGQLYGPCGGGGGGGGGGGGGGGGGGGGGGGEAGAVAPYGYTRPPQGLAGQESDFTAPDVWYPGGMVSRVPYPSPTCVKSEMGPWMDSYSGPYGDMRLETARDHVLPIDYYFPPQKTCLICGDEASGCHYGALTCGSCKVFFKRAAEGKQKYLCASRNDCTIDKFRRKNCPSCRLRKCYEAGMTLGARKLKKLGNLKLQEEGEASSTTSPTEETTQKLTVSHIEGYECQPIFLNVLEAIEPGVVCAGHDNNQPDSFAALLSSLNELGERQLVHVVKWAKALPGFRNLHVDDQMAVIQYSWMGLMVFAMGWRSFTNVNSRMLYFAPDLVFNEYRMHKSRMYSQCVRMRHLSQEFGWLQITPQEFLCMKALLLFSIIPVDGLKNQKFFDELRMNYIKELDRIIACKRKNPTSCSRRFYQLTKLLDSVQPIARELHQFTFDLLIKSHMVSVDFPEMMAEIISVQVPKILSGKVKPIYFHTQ

With `CC(C)(O)C#CC(C)(C)O`, the Potency result in assay [1], in assay [2], in [3], in assay [4], in assay [5] and in [6] was “inactive” each time. For the same compound, the Potency entry in assay [7], in assay [8], in [9], in assay [11], in assay [13] and in assay [15] was “inactive” throughout. Moreover, the Potency result in assay [16] was “inactive”. In addition, the outcome in assay [10], in [12] and in assay [14] was inactive.
As to `CC(C)(CC(=O)O)C(=O)O`, the Potency result in assay [1], in assay [2], in assay [3], in assay [5], in [6] and in assay [17] was “inactive” each time. Also, the Potency entry in assay [18], in [7], in assay [8], in [9], in assay [11] and in assay [19] was “inactive” each time. Besides, the Potency result in [13], in assay [15] and in assay [16] was “inactive” in each case. The outcome in assay [10], in assay [12] and in [14] was inactive.
In the case of `CC(=O)OCC(=O)[C@@]1(O)CCC2C3CCC4=CC(=O)CC[C@]4(C)C3[C@@H](O)C[C@@]21C` (some centres undefined), the Potency in assay [1] was 8.49 µM (active); in assay [8], 2.39 µM (active). The Potency result in assay [2], in assay [3], in assay [4], in [5], in [6] and in assay [18] was “inactive” throughout. Besides, the Potency entry in assay [7], in [9], in assay [11], in assay [13], in [15] and in assay [16] was “inactive” each time. For the same compound, the outcome in assay [10] and in [14] was inactive.
As for `C=CCCCCCCCCC=O`, the Potency result in assay [1], in assay [2], in [3], in assay [5], in assay [6] and in assay [17] was “inactive” each time. The Potency entry in assay [18], in assay [7], in assay [8], in [9], in assay [11] and in assay [13] was “inactive” throughout. For the same compound, the Potency entry in assay [15] and in assay [16] was “inactive” in each case. Also, the outcome in assay [10], in assay [12] and in assay [14] was inactive.
With `COC(=O)CC(C)=O`, the Potency result in assay [1], in assay [2], in [3], in [4], in assay [5] and in assay [6] was “inactive” throughout. The Potency entry in [18], in assay [7], in [8], in assay [9], in assay [11] and in assay [13] was “inactive” in each case. The Potency result in [15] and in assay [16] was “inactive” throughout. For the same compound, the outcome in [10] and in assay [14] was inactive.
`COc1cc(C(=O)N2CCCCCCC2)cc(OC)c1OC`: the Potency entry in assay [1], in [2], in assay [3], in assay [4], in [5] and in [6] was “inactive” each time. In addition, the Potency result in [18], in [7], in assay [9], in [11], in [20] and in assay [13] was “inactive” in each case. Further, the Potency entry in [15] and in [16] was “inactive” in each case. In addition, the outcome in assay [10], in [12] and in [14] was inactive.
Consider `C=C(C)CS(=O)(=O)O`, for which the Potency entry in [1], in assay [2], in assay [3], in [5], in [6] and in assay [17] was “inactive” each time. Also, the Potency entry in [18], in [7], in assay [8], in assay [9], in assay [11] and in [19] was “inactive” in each case. In addition, the Potency result in [13], in assay [15] and in [16] was “inactive” throughout. In addition, the outcome in [10], in assay [12] and in assay [14] was inactive.
Regarding `NS(=O)(=O)c1cc2c(cc1Cl)NC(C1CC3C=CC1C3)NS2(=O)=O` (centres undefined), the Potency result in assay [1], in assay [2], in assay [3], in assay [4], in assay [5] and in assay [6] was “inactive” each time. For the same compound, the Potency result in assay [8], in assay [9], in [11], in assay [19], in assay [13] and in assay [15] was “inactive” each time. In [16], the Potency result is “inactive”. Besides, the outcome in assay [10], in assay [12] and in assay [14] was inactive.
